# Test results taken from PMC7862700, “An all-to-all approach to the identification of sequence-specific readers for epigenetic DNA modifications on cytosine”.
# Assays:
# Test in all cases: DAPPL (digital affinity profiling via proximity ligation, sequencing); 10 mM Tris-HCl pH 7.5, 50 mM NaCl, 1 mM DTT, 4% glycerol, room temperature, 30 min; GST-TFs on glutathione beads, 16-mer random dsDNA library, 0.1% formaldehyde crosslink after washing; high values mean tight binding
# Settings in all cases: protein: recombinant; tags: N-terminal GST; dsDNA, one strand shown
# FLI1 = target: T1, FLI1 (Homo sapiens, UniProt Q01543 1-452)
# T1 sequence: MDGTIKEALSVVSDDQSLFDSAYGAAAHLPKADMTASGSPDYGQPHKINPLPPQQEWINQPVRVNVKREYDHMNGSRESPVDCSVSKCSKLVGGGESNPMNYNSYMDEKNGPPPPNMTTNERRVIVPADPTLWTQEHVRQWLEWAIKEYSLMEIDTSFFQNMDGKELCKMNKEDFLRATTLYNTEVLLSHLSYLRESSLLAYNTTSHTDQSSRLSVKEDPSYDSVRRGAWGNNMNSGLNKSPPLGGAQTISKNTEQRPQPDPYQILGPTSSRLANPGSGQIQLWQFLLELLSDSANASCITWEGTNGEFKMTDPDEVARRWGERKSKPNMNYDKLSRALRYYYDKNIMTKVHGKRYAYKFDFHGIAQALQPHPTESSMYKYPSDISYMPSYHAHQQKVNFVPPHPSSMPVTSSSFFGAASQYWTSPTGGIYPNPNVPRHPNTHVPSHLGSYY
# Procedure, shortened: (§1)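 Binding signal is given per hexamer as its read frequency for a factor divided by its frequency in the tag-only sample. GST-fused human transcription factors were expressed in yeast, captured on glutathione beads, barcoded with DNA and pooled with that sample, then incubated with 200 nmole of a 16-mer random double-stranded DNA library in Tris/NaCl/DTT/glycerol buffer for 30 min at room temperature. The pools were then washed, crosslinked, proximity-ligated, amplified by PCR and sequenced on an Illumina NextSeq500.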
# ELK1 = target: T2, ELK1 (Homo sapiens, UniProt P19419 1-428)
# T2 sequence: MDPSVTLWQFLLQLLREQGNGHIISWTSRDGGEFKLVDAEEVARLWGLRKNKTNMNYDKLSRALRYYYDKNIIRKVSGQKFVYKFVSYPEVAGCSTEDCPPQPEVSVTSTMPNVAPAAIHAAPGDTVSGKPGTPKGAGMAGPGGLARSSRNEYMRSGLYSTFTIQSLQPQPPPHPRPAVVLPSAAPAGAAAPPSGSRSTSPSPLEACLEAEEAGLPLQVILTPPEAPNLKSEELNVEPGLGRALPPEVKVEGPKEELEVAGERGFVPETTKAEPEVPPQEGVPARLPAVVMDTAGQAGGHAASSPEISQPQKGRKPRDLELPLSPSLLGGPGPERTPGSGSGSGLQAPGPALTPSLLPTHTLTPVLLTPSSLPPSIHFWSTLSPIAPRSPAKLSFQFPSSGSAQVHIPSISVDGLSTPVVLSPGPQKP
# Procedure, shortened: as §1
# GABPA = target: T3, GABPA (Homo sapiens, UniProt Q06546 1-454)
# T3 sequence: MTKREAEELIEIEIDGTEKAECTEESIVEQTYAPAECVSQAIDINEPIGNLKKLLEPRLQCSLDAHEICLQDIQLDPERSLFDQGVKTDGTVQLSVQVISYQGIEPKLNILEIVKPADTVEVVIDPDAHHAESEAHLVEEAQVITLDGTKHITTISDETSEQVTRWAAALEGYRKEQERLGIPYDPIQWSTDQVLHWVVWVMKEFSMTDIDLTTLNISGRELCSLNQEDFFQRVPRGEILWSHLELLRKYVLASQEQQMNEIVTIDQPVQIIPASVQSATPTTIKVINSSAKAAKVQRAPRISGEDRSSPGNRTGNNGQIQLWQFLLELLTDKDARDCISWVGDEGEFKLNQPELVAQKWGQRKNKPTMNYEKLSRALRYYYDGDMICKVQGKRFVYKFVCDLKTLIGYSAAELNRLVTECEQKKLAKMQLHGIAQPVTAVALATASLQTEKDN
# Procedure, shortened: as §1
# ERG = target: T4, ERG (Homo sapiens, UniProt P11308 1-479)
# T4 sequence: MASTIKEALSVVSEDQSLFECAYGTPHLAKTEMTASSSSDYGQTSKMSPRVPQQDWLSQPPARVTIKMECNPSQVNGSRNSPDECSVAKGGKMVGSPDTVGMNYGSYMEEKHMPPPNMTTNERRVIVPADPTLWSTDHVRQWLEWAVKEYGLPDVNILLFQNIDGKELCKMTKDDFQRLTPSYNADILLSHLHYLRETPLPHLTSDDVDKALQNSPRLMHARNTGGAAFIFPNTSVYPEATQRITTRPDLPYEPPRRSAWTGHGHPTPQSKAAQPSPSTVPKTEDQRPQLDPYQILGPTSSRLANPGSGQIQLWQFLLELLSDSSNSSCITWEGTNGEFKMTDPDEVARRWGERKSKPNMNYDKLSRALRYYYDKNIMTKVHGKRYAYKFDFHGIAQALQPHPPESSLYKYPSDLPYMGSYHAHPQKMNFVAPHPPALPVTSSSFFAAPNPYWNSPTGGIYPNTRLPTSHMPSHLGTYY
# Procedure, shortened: as §1
# ELF1 = ELF1 (Homo sapiens, UniProt P32519 1-619)
# ELF1, sequence (P32519 whole entry): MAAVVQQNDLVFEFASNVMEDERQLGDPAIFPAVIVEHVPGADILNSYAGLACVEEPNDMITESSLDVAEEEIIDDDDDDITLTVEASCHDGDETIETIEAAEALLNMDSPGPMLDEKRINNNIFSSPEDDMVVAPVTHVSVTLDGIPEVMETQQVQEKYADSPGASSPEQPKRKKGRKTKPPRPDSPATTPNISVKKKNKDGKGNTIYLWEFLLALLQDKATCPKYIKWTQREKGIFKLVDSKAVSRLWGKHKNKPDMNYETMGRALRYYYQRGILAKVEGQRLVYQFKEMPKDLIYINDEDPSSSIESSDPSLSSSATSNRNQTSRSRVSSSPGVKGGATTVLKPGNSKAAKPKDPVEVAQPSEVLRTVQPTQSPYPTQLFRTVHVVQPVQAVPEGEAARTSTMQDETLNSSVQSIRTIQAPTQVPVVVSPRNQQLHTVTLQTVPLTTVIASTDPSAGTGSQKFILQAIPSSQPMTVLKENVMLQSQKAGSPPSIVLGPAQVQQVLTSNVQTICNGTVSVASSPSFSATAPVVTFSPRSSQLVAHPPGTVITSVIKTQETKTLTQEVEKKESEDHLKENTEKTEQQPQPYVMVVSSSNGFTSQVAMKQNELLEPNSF
# Procedure, shortened: as §1
# EHF = target: T5, EHF (Homo sapiens, UniProt Q9NZC4 1-300)
# T5 sequence: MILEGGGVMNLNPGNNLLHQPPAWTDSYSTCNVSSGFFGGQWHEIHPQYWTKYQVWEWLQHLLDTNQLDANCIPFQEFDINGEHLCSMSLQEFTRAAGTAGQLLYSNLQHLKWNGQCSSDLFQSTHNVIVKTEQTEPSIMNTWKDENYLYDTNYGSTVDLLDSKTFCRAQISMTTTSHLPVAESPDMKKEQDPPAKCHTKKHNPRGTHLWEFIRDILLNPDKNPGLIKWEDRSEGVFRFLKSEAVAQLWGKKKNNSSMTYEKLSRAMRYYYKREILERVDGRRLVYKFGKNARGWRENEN
# Procedure, shortened: as §1
# SPI1 = SPI1 (Homo sapiens, UniProt P17947 1-270)
# Procedure, shortened: as §1
# SPIB = SPIB (Homo sapiens, UniProt Q01892 1-262)
# SPIB, sequence (Q01892 whole entry): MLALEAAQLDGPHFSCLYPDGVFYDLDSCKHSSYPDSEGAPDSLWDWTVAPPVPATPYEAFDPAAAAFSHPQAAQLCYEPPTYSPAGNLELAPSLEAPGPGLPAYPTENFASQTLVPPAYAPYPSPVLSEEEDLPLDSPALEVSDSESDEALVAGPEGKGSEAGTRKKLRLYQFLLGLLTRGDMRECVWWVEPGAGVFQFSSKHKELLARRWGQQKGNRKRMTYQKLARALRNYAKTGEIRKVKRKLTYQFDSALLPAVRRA
# Procedure, shortened: as §1
# ELK3 = target: T6, ELK3 (Homo sapiens, UniProt P41970 1-407)
# T6 sequence: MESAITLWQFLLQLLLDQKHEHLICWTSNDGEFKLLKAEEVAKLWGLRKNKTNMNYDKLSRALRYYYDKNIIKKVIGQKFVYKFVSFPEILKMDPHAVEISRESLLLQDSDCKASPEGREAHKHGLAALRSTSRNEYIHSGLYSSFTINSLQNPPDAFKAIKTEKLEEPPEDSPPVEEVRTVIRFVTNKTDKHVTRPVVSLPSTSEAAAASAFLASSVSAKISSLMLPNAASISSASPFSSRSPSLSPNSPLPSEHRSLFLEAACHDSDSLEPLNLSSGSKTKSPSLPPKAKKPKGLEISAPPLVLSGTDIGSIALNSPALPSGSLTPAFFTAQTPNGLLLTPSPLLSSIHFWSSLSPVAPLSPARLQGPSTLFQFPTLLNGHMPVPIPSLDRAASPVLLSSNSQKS
# Procedure, shortened: as §1
sequence,measurement,setting,value
ACCAAT,binding signal,FLI1,"1.35 fold enrichment (6-mer frequency, TF over GST control)"
same,binding signal,ELK1,"1.34 fold enrichment (6-mer frequency, TF over GST control)"
same,binding signal,GABPA,"1.4 fold enrichment (6-mer frequency, TF over GST control)"
same,binding signal,ERG,"1.29 fold enrichment (6-mer frequency, TF over GST control)"
same,binding signal,ELF1,"1.34 fold enrichment (6-mer frequency, TF over GST control)"
same,binding signal,EHF,"1.28 fold enrichment (6-mer frequency, TF over GST control)"
same,binding signal,SPI1,"1.3 fold enrichment (6-mer frequency, TF over GST control)"
same,binding signal,SPIB,"1.35 fold enrichment (6-mer frequency, TF over GST control)"
same,binding signal,ELK3,"1.34 fold enrichment (6-mer frequency, TF over GST control)"
